# Data: ChEMBL document CHEMBL1961873, “Compounds: GSK PKIS; Assays: Nanosyn kinase panel” (2012)
# Experiments:
# [1] = biological target: PAS domain-containing serine/threonine-protein kinase (Homo sapiens) (UniProt Q96RG2); conditions: at 0.1 µM
# [2] = biological target: PAS domain-containing serine/threonine-protein kinase (Homo sapiens) (UniProt Q96RG2); conditions: at 1 µM
# [3] = biological target: Phosphorylase b kinase gamma catalytic chain, skeletal muscle/heart isoform (Homo sapiens) (UniProt Q16816); conditions: at 0.1 µM
# Phosphorylase b kinase gamma catalytic chain, skeletal muscle/heart isoform (Homo sapiens), sequence (Q16816 whole entry, looked up, canonical isoform): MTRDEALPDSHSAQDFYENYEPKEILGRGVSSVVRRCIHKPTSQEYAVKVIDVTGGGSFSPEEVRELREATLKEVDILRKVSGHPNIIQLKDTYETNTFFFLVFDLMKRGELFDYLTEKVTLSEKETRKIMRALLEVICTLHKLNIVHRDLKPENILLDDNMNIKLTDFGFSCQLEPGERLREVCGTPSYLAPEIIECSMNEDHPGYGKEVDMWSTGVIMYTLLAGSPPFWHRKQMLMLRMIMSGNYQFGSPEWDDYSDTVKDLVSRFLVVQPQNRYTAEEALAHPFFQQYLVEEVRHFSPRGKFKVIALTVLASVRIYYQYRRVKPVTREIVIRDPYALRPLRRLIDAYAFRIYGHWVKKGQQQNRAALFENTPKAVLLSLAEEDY
# [4] = biological target: Phosphorylase b kinase gamma catalytic chain, skeletal muscle/heart isoform (Homo sapiens) (UniProt Q16816); conditions: at 1 µM
# [5] = biological target: Phosphorylase b kinase gamma catalytic chain, liver/testis isoform (Homo sapiens) (UniProt P15735); conditions: at 0.1 µM
# [6] = biological target: Phosphorylase b kinase gamma catalytic chain, liver/testis isoform (Homo sapiens) (UniProt P15735); conditions: at 1 µM
# [7] = biological target: Serine/threonine-protein kinase pim-1 (Homo sapiens) (UniProt P11309); conditions: at 0.1 µM
# Serine/threonine-protein kinase pim-1 (Homo sapiens), sequence (P11309 whole entry, looked up): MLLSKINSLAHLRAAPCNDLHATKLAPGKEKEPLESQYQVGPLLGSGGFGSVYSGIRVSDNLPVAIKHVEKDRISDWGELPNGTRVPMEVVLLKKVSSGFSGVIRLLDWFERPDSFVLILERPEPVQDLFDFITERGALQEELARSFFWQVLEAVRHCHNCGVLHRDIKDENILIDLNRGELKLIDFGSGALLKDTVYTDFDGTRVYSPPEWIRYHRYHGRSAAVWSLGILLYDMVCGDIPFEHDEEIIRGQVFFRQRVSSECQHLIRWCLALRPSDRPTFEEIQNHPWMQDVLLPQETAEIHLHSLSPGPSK
# [8] = biological target: Serine/threonine-protein kinase pim-1 (Homo sapiens) (UniProt P11309); conditions: at 1 µM
# [9] = biological target: Serine/threonine-protein kinase pim-2 (Homo sapiens) (UniProt Q9P1W9); conditions: at 0.1 µM
# [10] = biological target: Serine/threonine-protein kinase pim-2 (Homo sapiens) (UniProt Q9P1W9); conditions: at 1 µM
# [11] = biological target: Serine/threonine-protein kinase pim-3 (Homo sapiens) (UniProt Q86V86); conditions: at 0.1 µM
# [12] = biological target: Serine/threonine-protein kinase pim-3 (Homo sapiens) (UniProt Q86V86); conditions: at 1 µM
# [13] = biological target: MAP kinase-activated protein kinase 5 (Homo sapiens) (UniProt Q8IW41); conditions: at 0.1 µM
# [14] = biological target: MAP kinase-activated protein kinase 5 (Homo sapiens) (UniProt Q8IW41); conditions: at 1 µM
# [15] = biological target: Serine/threonine-protein kinase SIK1 (Homo sapiens) (UniProt P57059); conditions: at 0.1 µM
# [16] = biological target: Serine/threonine-protein kinase SIK1 (Homo sapiens) (UniProt P57059); conditions: at 1 µM
# [17] = biological target: Serine/threonine-protein kinase SIK2 (Homo sapiens) (UniProt Q9H0K1); conditions: at 0.1 µM
# [18] = biological target: Serine/threonine-protein kinase SIK2 (Homo sapiens) (UniProt Q9H0K1); conditions: at 1 µM
# [19] = biological target: Serine/threonine-protein kinase TBK1 (Homo sapiens) (UniProt Q9UHD2); conditions: at 0.1 µM
# Serine/threonine-protein kinase TBK1 (Homo sapiens), sequence (Q9UHD2 whole entry): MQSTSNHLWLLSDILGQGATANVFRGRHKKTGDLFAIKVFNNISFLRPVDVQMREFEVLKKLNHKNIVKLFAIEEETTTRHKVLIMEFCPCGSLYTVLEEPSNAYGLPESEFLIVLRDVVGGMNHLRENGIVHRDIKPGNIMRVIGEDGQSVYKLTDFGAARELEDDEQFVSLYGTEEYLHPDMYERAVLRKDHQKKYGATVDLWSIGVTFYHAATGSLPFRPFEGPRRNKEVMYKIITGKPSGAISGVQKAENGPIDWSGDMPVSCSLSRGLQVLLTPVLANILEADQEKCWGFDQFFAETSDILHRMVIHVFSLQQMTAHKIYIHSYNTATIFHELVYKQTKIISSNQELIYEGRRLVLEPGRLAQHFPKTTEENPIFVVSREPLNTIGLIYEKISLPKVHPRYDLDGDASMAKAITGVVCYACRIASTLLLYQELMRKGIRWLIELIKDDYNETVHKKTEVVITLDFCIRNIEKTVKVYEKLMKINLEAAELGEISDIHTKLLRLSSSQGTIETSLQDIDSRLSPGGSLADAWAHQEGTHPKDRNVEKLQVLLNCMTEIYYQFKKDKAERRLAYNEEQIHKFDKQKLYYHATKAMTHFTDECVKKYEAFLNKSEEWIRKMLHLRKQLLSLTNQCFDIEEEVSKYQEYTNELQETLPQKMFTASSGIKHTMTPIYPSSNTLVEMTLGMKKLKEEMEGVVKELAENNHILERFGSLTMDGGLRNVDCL
# [20] = biological target: Serine/threonine-protein kinase TBK1 (Homo sapiens) (UniProt Q9UHD2); conditions: at 1 µM
# [21] = biological target: Testis-specific serine/threonine-protein kinase 1 (Homo sapiens) (UniProt Q9BXA7); conditions: at 0.1 µM
# [22] = biological target: Testis-specific serine/threonine-protein kinase 1 (Homo sapiens) (UniProt Q9BXA7); conditions: at 1 µM
# [23] = biological target: Testis-specific serine/threonine-protein kinase 2 (Homo sapiens) (UniProt Q96PF2); conditions: at 0.1 µM
# Testis-specific serine/threonine-protein kinase 2 (Homo sapiens), sequence (Q96PF2 whole entry, canonical isoform): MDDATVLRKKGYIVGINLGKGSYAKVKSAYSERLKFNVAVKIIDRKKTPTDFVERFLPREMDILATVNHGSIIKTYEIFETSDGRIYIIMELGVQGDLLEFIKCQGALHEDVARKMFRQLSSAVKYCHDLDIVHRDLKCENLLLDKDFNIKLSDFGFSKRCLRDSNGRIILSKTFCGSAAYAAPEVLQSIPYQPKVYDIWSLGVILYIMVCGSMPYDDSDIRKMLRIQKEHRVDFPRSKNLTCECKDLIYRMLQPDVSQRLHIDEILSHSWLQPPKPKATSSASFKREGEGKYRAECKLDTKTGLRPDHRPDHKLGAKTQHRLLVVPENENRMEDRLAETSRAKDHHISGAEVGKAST
# [24] = biological target: Testis-specific serine/threonine-protein kinase 2 (Homo sapiens) (UniProt Q96PF2); conditions: at 1 µM
# [25] = biological target: Casein kinase I isoform alpha (Homo sapiens) (UniProt P48729); conditions: at 0.1 µM
# [26] = biological target: Casein kinase I isoform alpha (Homo sapiens) (UniProt P48729); conditions: at 1 µM
# [27] = biological target: Casein kinase I isoform gamma-1 (Homo sapiens) (UniProt Q9HCP0); conditions: at 0.1 µM
# Casein kinase I isoform gamma-1 (Homo sapiens), sequence (Q9HCP0 whole entry, looked up, canonical isoform): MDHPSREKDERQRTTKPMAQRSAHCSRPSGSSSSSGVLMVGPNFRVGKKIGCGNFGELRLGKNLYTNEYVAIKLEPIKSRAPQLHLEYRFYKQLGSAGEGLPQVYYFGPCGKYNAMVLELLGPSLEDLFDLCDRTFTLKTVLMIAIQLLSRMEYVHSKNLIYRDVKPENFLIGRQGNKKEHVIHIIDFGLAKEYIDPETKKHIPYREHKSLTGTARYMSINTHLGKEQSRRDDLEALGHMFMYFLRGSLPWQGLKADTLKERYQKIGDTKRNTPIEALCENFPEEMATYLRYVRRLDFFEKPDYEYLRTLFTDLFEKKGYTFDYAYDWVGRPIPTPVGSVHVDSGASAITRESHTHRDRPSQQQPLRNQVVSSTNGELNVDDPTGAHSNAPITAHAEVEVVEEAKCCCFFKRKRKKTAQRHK
# [28] = biological target: Casein kinase I isoform gamma-1 (Homo sapiens) (UniProt Q9HCP0); conditions: at 1 µM
# [29] = biological target: Casein kinase I isoform gamma-2 (Homo sapiens) (UniProt P78368); conditions: at 0.1 µM
# Casein kinase I isoform gamma-2 (Homo sapiens), sequence (P78368 whole entry, looked up, canonical isoform): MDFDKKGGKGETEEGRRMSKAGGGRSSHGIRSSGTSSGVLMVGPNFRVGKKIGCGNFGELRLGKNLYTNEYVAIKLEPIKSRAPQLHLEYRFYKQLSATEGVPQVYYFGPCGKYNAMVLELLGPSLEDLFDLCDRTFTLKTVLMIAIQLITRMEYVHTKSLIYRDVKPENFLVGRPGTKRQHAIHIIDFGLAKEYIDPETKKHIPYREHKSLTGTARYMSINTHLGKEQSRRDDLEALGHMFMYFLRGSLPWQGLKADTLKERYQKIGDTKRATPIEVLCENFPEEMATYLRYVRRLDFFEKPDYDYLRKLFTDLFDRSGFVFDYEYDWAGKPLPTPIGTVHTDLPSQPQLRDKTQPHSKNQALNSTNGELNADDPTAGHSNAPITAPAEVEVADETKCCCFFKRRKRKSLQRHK
# [30] = biological target: Casein kinase I isoform gamma-2 (Homo sapiens) (UniProt P78368); conditions: at 1 µM
# [31] = biological target: Casein kinase I isoform gamma-3 (Homo sapiens) (UniProt Q9Y6M4); conditions: at 0.1 µM
# [32] = biological target: Casein kinase I isoform gamma-3 (Homo sapiens) (UniProt Q9Y6M4); conditions: at 1 µM
# [33] = biological target: Cyclin-dependent kinase 1 (Homo sapiens) (UniProt P06493); conditions: at 0.1 µM
# Cyclin-dependent kinase 1 (Homo sapiens), sequence (P06493 whole entry, looked up): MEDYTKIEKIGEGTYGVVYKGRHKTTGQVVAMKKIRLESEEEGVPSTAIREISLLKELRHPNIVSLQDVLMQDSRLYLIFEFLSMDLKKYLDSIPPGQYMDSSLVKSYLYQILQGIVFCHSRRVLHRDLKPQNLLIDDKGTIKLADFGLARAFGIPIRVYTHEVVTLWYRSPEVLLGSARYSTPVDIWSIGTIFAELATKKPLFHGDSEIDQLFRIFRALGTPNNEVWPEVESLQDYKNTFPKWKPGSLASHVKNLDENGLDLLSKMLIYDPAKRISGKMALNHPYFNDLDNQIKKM
# [34] = biological target: Cyclin-dependent kinase 1 (Homo sapiens) (UniProt P06493); conditions: at 1 µM
# [35] = biological target: Cyclin-dependent kinase 2 (Homo sapiens) (UniProt P24941); conditions: at 0.1 µM
# [36] = biological target: Cyclin-dependent kinase 2 (Homo sapiens) (UniProt P24941); conditions: at 1 µM
# [37] = biological target: Cyclin-dependent kinase 2 (Homo sapiens) (UniProt P24941); conditions: at 0.1 µM; remark: listed apart in the source
# [38] = biological target: Cyclin-dependent kinase 2 (Homo sapiens) (UniProt P24941); conditions: at 1 µM; remark: listed apart in the source
# [39] = biological target: T1, CDK3/Cyclin E (Homo sapiens) (UniProt P24864+Q00526); conditions: at 0.1 µM
# [40] = biological target: T1, CDK3/Cyclin E (Homo sapiens); conditions: at 1 µM
# [41] = biological target: Cyclin-dependent kinase 4 (Homo sapiens) (UniProt P11802); conditions: at 0.1 µM
# [42] = biological target: Cyclin-dependent kinase 4 (Homo sapiens) (UniProt P11802); conditions: at 1 µM
# [43] = biological target: Cyclin-dependent kinase 5 (Homo sapiens) (UniProt Q00535); conditions: at 0.1 µM
# [44] = biological target: Cyclin-dependent kinase 5 (Homo sapiens) (UniProt Q00535); conditions: at 1 µM
# [45] = biological target: Cyclin-dependent kinase 6 (Homo sapiens) (UniProt Q00534); conditions: at 0.1 µM
# [46] = biological target: Cyclin-dependent kinase 6 (Homo sapiens) (UniProt Q00534); conditions: at 1 µM
# [47] = biological target: Dual specificity protein kinase CLK2 (Homo sapiens) (UniProt P49760); conditions: at 0.1 µM
# [48] = biological target: Dual specificity protein kinase CLK2 (Homo sapiens) (UniProt P49760); conditions: at 1 µM
# [49] = biological target: Dual specificity protein kinase CLK3 (Homo sapiens) (UniProt P49761); conditions: at 0.1 µM
# Dual specificity protein kinase CLK3 (Homo sapiens), sequence (P49761 whole entry, looked up): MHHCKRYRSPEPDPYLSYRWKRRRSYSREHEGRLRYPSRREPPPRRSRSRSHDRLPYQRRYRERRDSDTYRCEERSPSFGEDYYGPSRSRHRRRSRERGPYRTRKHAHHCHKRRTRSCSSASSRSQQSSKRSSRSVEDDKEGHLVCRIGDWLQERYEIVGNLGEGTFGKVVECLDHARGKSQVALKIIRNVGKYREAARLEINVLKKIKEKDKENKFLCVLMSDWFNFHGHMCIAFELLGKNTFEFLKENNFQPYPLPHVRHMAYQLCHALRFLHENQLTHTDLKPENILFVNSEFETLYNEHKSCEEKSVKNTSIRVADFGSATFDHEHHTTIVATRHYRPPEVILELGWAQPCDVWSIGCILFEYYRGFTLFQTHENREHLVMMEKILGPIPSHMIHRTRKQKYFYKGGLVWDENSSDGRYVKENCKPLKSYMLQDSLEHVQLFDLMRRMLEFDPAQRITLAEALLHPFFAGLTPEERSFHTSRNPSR
# [50] = biological target: Dual specificity protein kinase CLK3 (Homo sapiens) (UniProt P49761); conditions: at 1 µM
# [51] = biological target: Dual specificity tyrosine-phosphorylation-regulated kinase 1A (Homo sapiens) (UniProt Q13627); conditions: at 0.1 µM
# [52] = biological target: Dual specificity tyrosine-phosphorylation-regulated kinase 1A (Homo sapiens) (UniProt Q13627); conditions: at 1 µM
# [53] = biological target: Dual specificity tyrosine-phosphorylation-regulated kinase 1B (Homo sapiens) (UniProt Q9Y463); conditions: at 0.1 µM
# [54] = biological target: Dual specificity tyrosine-phosphorylation-regulated kinase 1B (Homo sapiens) (UniProt Q9Y463); conditions: at 1 µM
# [55] = biological target: Dual specificity tyrosine-phosphorylation-regulated kinase 2 (Homo sapiens) (UniProt Q92630); conditions: at 0.1 µM
# [56] = biological target: Dual specificity tyrosine-phosphorylation-regulated kinase 2 (Homo sapiens) (UniProt Q92630); conditions: at 1 µM
# PAS domain-containing serine/threonine-protein kinase (Homo sapiens), sequence (Q96RG2 whole entry, the tested form may be a part, canonical isoform): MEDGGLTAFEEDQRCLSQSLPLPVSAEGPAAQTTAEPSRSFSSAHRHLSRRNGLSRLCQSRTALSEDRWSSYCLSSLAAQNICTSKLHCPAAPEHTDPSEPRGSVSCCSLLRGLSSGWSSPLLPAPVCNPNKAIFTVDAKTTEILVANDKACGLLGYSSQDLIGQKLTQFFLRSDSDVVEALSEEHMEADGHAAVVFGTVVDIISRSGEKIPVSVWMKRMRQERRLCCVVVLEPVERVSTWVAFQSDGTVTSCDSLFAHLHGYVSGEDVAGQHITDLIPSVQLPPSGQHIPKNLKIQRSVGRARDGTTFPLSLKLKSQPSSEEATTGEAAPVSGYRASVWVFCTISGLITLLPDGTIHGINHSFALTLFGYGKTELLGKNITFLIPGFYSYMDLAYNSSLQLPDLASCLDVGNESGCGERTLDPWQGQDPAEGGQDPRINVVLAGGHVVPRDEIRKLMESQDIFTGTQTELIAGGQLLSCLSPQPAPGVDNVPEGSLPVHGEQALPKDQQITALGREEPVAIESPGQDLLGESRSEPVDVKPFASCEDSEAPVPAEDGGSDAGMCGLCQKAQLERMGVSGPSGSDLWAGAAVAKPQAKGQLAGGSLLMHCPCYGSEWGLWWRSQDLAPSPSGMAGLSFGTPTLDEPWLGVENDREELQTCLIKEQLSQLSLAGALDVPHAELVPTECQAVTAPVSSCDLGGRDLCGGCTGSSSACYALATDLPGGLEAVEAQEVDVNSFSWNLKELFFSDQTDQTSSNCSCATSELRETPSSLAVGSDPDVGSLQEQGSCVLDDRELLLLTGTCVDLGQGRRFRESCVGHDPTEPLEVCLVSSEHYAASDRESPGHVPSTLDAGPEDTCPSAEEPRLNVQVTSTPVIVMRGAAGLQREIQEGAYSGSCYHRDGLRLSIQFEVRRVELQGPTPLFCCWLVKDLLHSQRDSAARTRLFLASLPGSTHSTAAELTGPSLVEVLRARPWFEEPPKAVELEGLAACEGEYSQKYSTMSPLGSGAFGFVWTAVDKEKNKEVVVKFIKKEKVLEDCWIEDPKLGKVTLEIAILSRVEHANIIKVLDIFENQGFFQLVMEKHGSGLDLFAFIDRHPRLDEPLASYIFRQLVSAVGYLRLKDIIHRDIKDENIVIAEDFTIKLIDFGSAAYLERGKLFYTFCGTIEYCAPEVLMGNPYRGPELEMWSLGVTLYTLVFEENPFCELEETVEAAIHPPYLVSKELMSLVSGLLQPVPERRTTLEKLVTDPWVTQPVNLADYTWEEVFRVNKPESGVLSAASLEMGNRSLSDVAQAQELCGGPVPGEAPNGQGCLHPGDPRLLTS
compound,measurement,setting,value
CNC(=O)Oc1cc(C)c(/C=C/c2cncc(C(=O)NC)c2)c(C)c1,inhibition,[1],0.86%
same,inhibition,[2],-0.55%
same,inhibition,[3],0.19%
same,inhibition,[4],3.49%
same,inhibition,[5],4.46%
same,inhibition,[6],1.16%
same,inhibition,[7],0.83%
same,inhibition,[8],1.46%
same,inhibition,[9],-0.21%
same,inhibition,[10],0.61%
same,inhibition,[11],-0.49%
same,inhibition,[12],0.47%
same,inhibition,[13],0.29%
same,inhibition,[14],-1.1%
same,inhibition,[15],46.9%
same,inhibition,[16],88.6%
same,inhibition,[17],7.72%
same,inhibition,[18],30.4%
same,inhibition,[19],2.75%
same,inhibition,[20],3.73%
same,inhibition,[21],1.39%
same,inhibition,[22],0.21%
same,inhibition,[23],1.46%
same,inhibition,[24],-0.8%
same,inhibition,[25],1.61%
same,inhibition,[26],3.51%
same,inhibition,[27],1.33%
same,inhibition,[28],2.91%
same,inhibition,[29],0.3%
same,inhibition,[30],2.73%
same,inhibition,[31],1.68%
same,inhibition,[32],4.49%
same,inhibition,[33],-0.06%
same,inhibition,[34],-0.3%
same,inhibition,[35],0.63%
same,inhibition,[36],-1.72%
same,inhibition,[37],1.5%
same,inhibition,[38],0.5%
same,inhibition,[39],0.33%
same,inhibition,[40],1.01%
same,inhibition,[41],0.95%
same,inhibition,[42],2.18%
same,inhibition,[43],0.2%
same,inhibition,[44],-0.43%
same,inhibition,[45],-2.38%
same,inhibition,[46],0.77%
same,inhibition,[47],1.89%
same,inhibition,[48],4.38%
same,inhibition,[49],0.33%
same,inhibition,[50],1.86%
same,inhibition,[51],-0.43%
same,inhibition,[52],6.77%
same,inhibition,[53],-0.07%
same,inhibition,[54],0.76%
same,inhibition,[55],2.64%
same,inhibition,[56],2.73%
